The record followed here is PubChem BioAssay.

The nature of experiment [1]: yeast TOR pathway RPL19A-GFP modulators, primary screen, cell-based, S. cerevisiae, multiplex flow cytometry (AID 1862; in the data active = percent of DMSO control GFP below about 86%;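 note: lower values mimic rapamycin by blocking the RPL19A rise seen in DMSO cells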). As to conditions: S. cerevisiae RPL19A-GFP strain, flow cytometry fluorescence, 3 h; at 10 µM; stronger effect = lower value. A general note: A flow cytometer gives signals particle by particle.
A short description of experiment [2]: modulators of MEP2-GFP levels in yeast, primary screen, S. cerevisiae, multiplex flow cytometry (AID 1867;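 active = GFP response, as percent of the DMSO control, above the screen-wide mean plus 3 SD, about 139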;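 note: median GFP channel fluorescence of barcode-gated MEP2-GFP cells measured by flow cytometry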). As to conditions: S. cerevisiae MEP2-GFP strain, 3 h, at 10 µM, stronger effect = higher value, 100% means same as DMSO wells.
A short description of experiment [3]: modulators of CIT2-GFP expression in yeast, primary screen, S. cerevisiae, GFP fusion, multiplex flow cytometry (AID 1870).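 Note: barcoded CIT2-GFP strain pooled with four other GFP strains with rapamycin as positive control; median GFP fluorescence per well over plate mean of DMSO wells so 100% = DMSO.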 As to conditions: 3 h, at 10 µM, stronger effect = higher value.
A short description of experiment [4]: modulators of LAP4-GFP expression in yeast, primary screen, S. cerevisiae, multiplex flow cytometry (AID 1873;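 active = GFP signal, as percent of the solvent control, above the screen mean plus 3 SD, about 149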). The settings on record: 3 h, at 10 µM, stronger effect = higher value.
Experiment [5] in a line: modulators of AGP1-GFP expression in yeast TOR pathway, primary screen, cell-based, multiplex flow cytometry, S. cerevisiae (AID 1887;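 active = GFP signal above the screen-wide mean plus 3 SD, that is over about 124.5% of the solvent control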;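 note: AGP1-GFP fusion strain of S. cerevisiae within a five-strain barcoded multiplex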). As to conditions: 3 h, at 10 µM, stronger effect = higher value.
The nature of experiment [6]: inhibitors of CD8+ T cell-vesicle binding, pilot screen, LFA-1/ICAM-1 modulator project, MLPCN validation set, flow cytometry (AID 2523;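 active = response below a set limit, under 55% cells CD8-positive and vesicle-bound, and CD8 cells' 90th-percentile brightness under 279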;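 for vesicle binding response: mean PE anti-B7-1 fluorescence of CD8+ cells relative to row control; 100% = QL9-loaded vesicles with DMSO vehicle in the same plate row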). As to conditions: 2C mouse CD8+ T cells, at 7 µM, stronger effect = lower value; double positive events: measured here: CD8+/vesicle+ event percentage.
For experiment [7], the target named is Integrin beta-1 (Homo sapiens) + Integrin alpha-4 (Homo sapiens) (UniProt P13612+P05556). Put plainly: inhibition of HUTS-21 binding to VLA-4, pilot screen, VLA-4 allosteric modulator project, U937 cells, HUTS-21 mAb, flow cytometry, validation set (AID 2674;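 active = inhibition above 50%, about 3 SD of the validation set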;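 note: antibody binding induced by the VLA-4 ligand LDV present at three times its Kd; 0% = LDV ligand with antibody and no compound and 100% = antibody without LDV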). The settings on record: HUTS-21 LIBS mAb binding, at 6.7 µM, stronger effect = higher value, binding induced by LDV ligand.
Integrin beta-1 (Homo sapiens) + Integrin alpha-4 (Homo sapiens), sequence (P05556 whole entry, looked up): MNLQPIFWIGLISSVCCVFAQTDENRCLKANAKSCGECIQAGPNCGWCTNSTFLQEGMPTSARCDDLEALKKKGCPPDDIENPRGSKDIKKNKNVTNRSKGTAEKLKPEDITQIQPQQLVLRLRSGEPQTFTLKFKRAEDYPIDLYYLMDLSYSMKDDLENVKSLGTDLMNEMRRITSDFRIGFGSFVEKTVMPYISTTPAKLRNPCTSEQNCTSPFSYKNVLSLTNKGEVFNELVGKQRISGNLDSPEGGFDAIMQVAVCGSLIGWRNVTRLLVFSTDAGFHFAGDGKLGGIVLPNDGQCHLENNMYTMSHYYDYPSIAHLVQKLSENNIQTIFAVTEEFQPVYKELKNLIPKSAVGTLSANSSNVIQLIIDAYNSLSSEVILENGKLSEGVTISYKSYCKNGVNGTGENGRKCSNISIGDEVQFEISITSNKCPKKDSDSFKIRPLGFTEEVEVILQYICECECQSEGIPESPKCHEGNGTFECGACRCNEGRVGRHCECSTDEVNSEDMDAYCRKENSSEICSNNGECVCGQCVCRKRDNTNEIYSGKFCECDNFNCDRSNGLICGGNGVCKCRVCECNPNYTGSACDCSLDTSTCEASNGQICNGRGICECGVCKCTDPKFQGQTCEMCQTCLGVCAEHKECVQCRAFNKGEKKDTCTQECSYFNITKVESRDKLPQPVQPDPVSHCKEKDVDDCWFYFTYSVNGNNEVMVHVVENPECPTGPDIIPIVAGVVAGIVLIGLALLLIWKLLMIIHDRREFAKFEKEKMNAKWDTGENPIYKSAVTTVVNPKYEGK
Integrin beta-1 (Homo sapiens) + Integrin alpha-4 (Homo sapiens), sequence (P13612 whole entry, looked up): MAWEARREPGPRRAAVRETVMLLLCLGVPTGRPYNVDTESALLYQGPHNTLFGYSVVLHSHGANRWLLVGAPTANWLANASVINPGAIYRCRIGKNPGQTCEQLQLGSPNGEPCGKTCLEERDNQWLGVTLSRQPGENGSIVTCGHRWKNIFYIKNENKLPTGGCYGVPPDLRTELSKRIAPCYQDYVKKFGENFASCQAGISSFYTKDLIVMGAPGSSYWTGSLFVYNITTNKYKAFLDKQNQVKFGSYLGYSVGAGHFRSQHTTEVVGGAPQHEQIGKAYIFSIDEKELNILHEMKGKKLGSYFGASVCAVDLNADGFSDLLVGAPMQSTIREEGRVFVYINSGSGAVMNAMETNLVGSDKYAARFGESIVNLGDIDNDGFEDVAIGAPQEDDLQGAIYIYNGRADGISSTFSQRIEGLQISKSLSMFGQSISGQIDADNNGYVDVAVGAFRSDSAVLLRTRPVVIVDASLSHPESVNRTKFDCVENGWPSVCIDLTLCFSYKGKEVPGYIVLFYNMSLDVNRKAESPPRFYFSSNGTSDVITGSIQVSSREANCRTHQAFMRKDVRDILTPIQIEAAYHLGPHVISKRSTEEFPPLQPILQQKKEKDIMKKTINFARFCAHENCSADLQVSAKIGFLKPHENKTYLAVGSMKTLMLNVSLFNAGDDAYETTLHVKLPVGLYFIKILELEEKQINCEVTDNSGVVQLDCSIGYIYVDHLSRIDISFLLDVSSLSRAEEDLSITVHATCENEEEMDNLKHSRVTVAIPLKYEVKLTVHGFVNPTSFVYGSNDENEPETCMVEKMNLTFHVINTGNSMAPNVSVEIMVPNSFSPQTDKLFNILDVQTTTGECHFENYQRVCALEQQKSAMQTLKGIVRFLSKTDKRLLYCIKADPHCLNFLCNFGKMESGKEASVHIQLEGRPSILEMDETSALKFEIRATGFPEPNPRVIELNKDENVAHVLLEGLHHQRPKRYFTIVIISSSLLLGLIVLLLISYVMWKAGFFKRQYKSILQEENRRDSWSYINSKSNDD

A short description of experiment [8]: superoxide lowering in aged yeast cells, pilot screen, validation compound set (AID 2706;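 active = superoxide response below 65% of plate, a cut near 3 SD across the whole screen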;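 note: yeast exposed to compound for one week at 30 degrees C before staining; 100% = mean of all compound wells on the same plate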). As to conditions: S. cerevisiae aging, superoxide DHE fluorescence; at 10 µM; stronger effect = lower value.
Experiment [9] addresses Beta-adrenergic receptor kinase 1 (Homo sapiens) (UniProt P25098). Put plainly: GRK2 binders displacing RNA aptamer, biochemical, validation, human GRK2, bead flow cytometry (AID 488806;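 active = aptamer binding inhibition above 30%, about 3 SD of noise from non-fluorescent compounds; inactive = inhibition at or below 30%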). The settings on record: bead-bound GRK2, FAM-aptamer displacement, at 10 µM, stronger effect = higher value.
The target in experiment [10] is Beta-2 adrenergic receptor (Homo sapiens) (UniProt P07550). Put plainly: beta2AR agonists driving receptor internalization, pilot screen, cell-based, FAP fluorogen, flow cytometry, validation set (AID 504459;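 active = percent response above 42, roughly 3 SD of non-fluorescent test compounds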;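 note: agonist-driven loss of surface beta2AR via internalization measured by FAP dye flow cytometry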). The settings on record: Am2.2-beta2AR cells, FAP surface receptor flow cytometry; at 10 µM; stronger effect = higher value.
Beta-2 adrenergic receptor (Homo sapiens), sequence (P07550 whole entry, looked up): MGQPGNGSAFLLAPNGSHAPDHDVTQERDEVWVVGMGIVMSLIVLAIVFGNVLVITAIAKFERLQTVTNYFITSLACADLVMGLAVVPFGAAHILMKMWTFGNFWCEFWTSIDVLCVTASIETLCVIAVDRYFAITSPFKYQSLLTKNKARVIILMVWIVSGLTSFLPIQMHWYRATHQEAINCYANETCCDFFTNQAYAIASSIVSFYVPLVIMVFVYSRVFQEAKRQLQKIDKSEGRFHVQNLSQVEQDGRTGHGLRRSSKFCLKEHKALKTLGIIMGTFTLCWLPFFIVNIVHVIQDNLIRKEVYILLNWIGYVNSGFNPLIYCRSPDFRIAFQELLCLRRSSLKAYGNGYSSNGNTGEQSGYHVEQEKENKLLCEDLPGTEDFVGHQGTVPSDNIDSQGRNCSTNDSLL
Experiment [11] concerns the target AP-2 complex subunit beta (Homo sapiens) (UniProt P63010). Kind of experiment: inhibitors of arrestin peptide binding to AP2, pilot screen, biochemical, validation set, GST-AP2 beads, flow cytometry (AID 504541;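 active = inhibition above 54%, about 3 SD of non-fluorescent compounds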;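 note: AP2 carries R879A mutation and is captured from E. coli lysate; bead-bound FITC arrestin peptide fluorescence measuring arrestin peptide binding to AP2; 0% = DMSO wells and 100% = excess unlabeled arrestin peptide control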). The settings on record: FITC arrestin peptide, at 10 µM, stronger effect = higher value, AP2 beta2 appendage fragment, R879A mutant.
The nature of experiment [12]: yeast V-ATPase proton transport modulators, S. cerevisiae, pHLuorin, HTS validation (AID 504600; in the data active = response above about 15%;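 note: plate controls were DMSO for no effect and reference compound for full effect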). As to conditions: S. cerevisiae pHLuorin cytosolic pH, at 10 µM, stronger effect = higher value.
Experiment [13] relates to anti-desmoglein-3 scFv antibody binding to human DSG3. Kind of experiment: inhibitors of anti-DSG3 scFv binding to DSG3, pilot screen, biochemical, validation compound set, bead-based, flow cytometry (AID 588368;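 active = binding below the plate cutoff, the plate median minus 3 SD, with a reading above zero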;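 note: signal is the median channel fluorescence of bead-bound GFP antibody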). As to conditions: Protein G beads, DSG3-Fc, scFv-GFP binding, at 10 µM, stronger effect = lower value.
Experiment [14] can be described thus: inhibitors of fungal efflux pumps CDR1, CDR2, MDR1, pilot screen, validation compound set, multiplex, phenotypic (AID 588506;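 active = efflux inhibition above 0.42, the validation set average plus 4 SD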;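 note: Nile Red retained in cells so higher fluorescence means more efflux inhibition; 0 = negative control wells and 1 = enniatin B 25 µM full block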). As to conditions: S. cerevisiae pump-expressing triplex, Nile Red efflux flow cytometry; at 10 µM; stronger effect = higher value; the pumps come from Candida albicans.
In experiment [15] the target is ATP-binding cassette sub-family B member 6 (Homo sapiens) (UniProt Q9NP58). Put plainly: ABCB6 transporter inhibitors, pilot screen, K562-ABCB6 cells, flow cytometry, validation set (AID 588550;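 active = inhibition above the screen-wide mean plus 3 SD, about 51%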;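 note: 0% = DMSO wells and 100% = benzethonium chloride 70 µM positive control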). As to conditions: K562-ABCB6 porphyrin accumulation, 1 h, at 10 µM, stronger effect = higher value.
ATP-binding cassette sub-family B member 6 (Homo sapiens), sequence (Q9NP58 whole entry, looked up): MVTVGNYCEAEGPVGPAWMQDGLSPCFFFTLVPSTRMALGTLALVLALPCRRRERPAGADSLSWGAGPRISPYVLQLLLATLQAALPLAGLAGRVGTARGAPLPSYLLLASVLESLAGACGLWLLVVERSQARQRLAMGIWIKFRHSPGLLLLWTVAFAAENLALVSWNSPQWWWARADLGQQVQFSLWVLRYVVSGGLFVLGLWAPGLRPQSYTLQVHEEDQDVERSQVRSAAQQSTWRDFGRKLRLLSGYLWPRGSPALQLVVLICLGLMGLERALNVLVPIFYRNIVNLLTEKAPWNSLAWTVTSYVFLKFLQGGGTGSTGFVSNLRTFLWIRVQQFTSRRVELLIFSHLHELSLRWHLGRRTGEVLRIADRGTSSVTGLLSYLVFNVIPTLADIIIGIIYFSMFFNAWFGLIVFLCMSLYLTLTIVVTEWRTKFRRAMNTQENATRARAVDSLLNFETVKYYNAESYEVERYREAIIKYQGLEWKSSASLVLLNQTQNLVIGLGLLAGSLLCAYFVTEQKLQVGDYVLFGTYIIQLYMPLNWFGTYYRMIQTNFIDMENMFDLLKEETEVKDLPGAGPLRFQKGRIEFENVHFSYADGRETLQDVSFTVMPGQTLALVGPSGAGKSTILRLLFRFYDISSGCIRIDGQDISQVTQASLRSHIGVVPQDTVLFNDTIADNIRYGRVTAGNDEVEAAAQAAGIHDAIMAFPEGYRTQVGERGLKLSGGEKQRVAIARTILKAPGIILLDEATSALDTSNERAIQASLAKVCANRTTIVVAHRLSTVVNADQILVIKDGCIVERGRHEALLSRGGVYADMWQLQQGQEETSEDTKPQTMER
The nature of experiment [16]: promoters of myeloid differentiation in arrested cells, primary screen, cell-based, GFP/MAC1 double positive, flow cytometry, validation set (AID 588685;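 active = differentiation response of at least 50%, scaled between solvent and reference control, from cells with both markers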;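 note: compound exposure lasts four days before antibody staining and flow analysis; 0% = DMSO wells and 100% = 5 µM fulvestrant positive control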). As to conditions: ER-HoxA9 marrow cells, stronger effect = higher value, normalized: vehicle 0, fulvestrant 100.

Structures are written as SMILES. Results filed as inconclusive are left out. The source made the active and inactive calls.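 Rule for the calls, unless noted: active = percent response above a set limit, the screen-wide mean plus 3 SD (cut at about 130% in these data); inactive = the rest.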

Beta-adrenergic receptor kinase 1 (Homo sapiens), sequence (P25098 whole entry, looked up): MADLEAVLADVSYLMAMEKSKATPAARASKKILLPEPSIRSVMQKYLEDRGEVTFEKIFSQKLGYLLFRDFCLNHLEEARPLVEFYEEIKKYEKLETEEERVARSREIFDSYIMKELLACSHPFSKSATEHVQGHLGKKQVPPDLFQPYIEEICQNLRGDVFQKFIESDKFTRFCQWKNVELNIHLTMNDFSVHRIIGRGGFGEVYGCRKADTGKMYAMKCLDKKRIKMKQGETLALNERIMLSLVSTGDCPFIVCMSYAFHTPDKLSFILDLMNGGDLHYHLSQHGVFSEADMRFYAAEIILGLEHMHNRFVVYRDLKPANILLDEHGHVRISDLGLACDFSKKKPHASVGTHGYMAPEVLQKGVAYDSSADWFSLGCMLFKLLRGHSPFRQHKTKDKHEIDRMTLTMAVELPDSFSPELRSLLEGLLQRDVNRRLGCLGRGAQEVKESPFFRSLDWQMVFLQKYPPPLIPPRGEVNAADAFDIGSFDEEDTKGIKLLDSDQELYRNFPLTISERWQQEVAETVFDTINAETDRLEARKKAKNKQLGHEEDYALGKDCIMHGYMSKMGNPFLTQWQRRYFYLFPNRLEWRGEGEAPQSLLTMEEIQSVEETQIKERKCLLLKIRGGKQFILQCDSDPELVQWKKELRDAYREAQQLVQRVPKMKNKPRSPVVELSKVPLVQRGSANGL
AP-2 complex subunit beta (Homo sapiens), sequence (P63010 whole entry, looked up, the tested form may be a part, one chain of several): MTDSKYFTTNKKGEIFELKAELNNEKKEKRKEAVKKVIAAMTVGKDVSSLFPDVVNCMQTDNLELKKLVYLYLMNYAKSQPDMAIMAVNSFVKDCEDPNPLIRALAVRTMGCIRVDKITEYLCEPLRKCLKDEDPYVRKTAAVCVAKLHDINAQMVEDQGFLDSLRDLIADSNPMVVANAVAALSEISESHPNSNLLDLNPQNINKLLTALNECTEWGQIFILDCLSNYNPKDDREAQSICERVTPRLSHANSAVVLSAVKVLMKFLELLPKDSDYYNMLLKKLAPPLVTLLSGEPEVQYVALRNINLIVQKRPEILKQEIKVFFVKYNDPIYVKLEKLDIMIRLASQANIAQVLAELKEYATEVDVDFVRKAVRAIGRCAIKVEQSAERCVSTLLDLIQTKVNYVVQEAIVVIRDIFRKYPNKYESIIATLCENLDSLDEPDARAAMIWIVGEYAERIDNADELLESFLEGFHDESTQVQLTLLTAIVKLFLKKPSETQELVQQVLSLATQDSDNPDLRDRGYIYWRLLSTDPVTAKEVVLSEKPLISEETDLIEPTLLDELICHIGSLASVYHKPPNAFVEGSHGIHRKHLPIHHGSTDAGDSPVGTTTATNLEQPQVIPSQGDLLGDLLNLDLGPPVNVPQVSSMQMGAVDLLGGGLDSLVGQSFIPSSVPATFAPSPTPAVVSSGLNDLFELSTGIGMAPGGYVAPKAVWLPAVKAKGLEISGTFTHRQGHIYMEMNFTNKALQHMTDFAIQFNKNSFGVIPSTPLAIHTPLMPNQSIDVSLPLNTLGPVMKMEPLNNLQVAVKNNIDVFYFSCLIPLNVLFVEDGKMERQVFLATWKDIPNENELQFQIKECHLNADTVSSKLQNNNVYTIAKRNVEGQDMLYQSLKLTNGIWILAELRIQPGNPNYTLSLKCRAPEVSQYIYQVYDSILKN

In general, inhibition refers to the change of the read-out against control, counted positive when it falls. On to `CSc1cccc(NC(=O)/C=C/c2ccccc2)c1`, for which, in [1], the percent of DMSO control GFP is 91.3% (inactive). The GFP response vs DMSO in [2] was 90.5% (inactive); in [4], 83.1% (inactive). For the same compound, the percent response of DMSO control in experiment [3] is 88.6% (inactive). The GFP response, % of DMSO in experiment [5] was 80.5% (inactive). In experiment [6], this compound gave a double positive events of 62.5%. Moreover, in [6], the vesicle binding response is 219% (inactive). Further, the inhibition in experiment [7] was 15.2% (inactive); in [11], 7.39% (inactive); in experiment [15] it was 10% (inactive). Also, in experiment [8], the superoxide response (% of plate) was 114% (inactive). The aptamer binding inhibition in experiment [9] is 1% (inactive). For the same compound, the response in experiment [10] is 1.66% (inactive); in [12], 1.17% (inactive). Moreover, the binding (% of control) in experiment [13] is 104% (inactive). In addition, in experiment [14], the efflux inhibition (fraction of control) is -0.38 (inactive). Moreover, the differentiation response in [16] is 9.01% (inactive).

On to `O=C(O)C1[C@H]2C(=O)N(C3CCCC3)C[C@]23C=C[C@H]1O3` (stereo not given in full), for which, in experiment [1], the percent of DMSO control GFP was 99.5% (inactive). For the same compound, the GFP response vs DMSO in experiment [2] is 104% (inactive); in experiment [4], 121% (inactive). For the same compound, in experiment [3], the percent response of DMSO control was 101% (inactive). Further, in [5], the GFP response, % of DMSO was 113% (inactive). The same compound returned a double positive events in [6] of 57.9%. Further, the vesicle binding response in [6] is 153% (inactive). Besides, the values for the inhibition in [7], in [11] and in experiment [15] were 11.7% (inactive), -2.45% (inactive) and 1% (inactive), respectively. In addition, the superoxide response (% of plate) in experiment [8] was 88% (inactive). Moreover, the aptamer binding inhibition in experiment [9] was -2% (inactive). For the same compound, the figures for the response in experiment [10] and in [12] were -17.8% (inactive) and -1.21% (inactive), respectively. In addition, in [13], the binding (% of control) was 101% (inactive). Also, in [14], the efflux inhibition (fraction of control) was 0.04 (inactive). Moreover, the differentiation response in experiment [16] is -6.96% (inactive).

For the compound `Cc1ccc(-n2cc(CNCCN3CCOC3=O)c(-c3ccc(F)cc3)n2)cc1`, in experiment [1], the percent of DMSO control GFP is 103% (inactive). Also, the figures for the GFP response vs DMSO in [2] and in experiment [4] were 107% (inactive) and 85% (inactive), respectively. In addition, the percent response of DMSO control in experiment [3] was 108% (inactive). In addition, the GFP response, % of DMSO in experiment [5] was 96.5% (inactive). In experiment [6], this compound showed a double positive events of 59.3%. Besides, the vesicle binding response in experiment [6] is 129% (inactive). Moreover, the results for the inhibition in experiment [7], in [11] and in experiment [15] were 9.63% (inactive), -0.44% (inactive) and 4% (inactive), respectively. In addition, in [8], the superoxide response (% of plate) was 109% (inactive). Further, the aptamer binding inhibition in experiment [9] was 2% (inactive). Further, the response in [10] was -24.7% (inactive); in experiment [12] it was -4.84% (inactive). The binding (% of control) in experiment [13] was 104% (inactive). Further, the efflux inhibition (fraction of control) in [14] was -0.36 (inactive). The differentiation response in [16] is -1.65% (inactive).

Take `O=C(Nc1ccccc1C(=O)N1CCCCCC1)c1ccccc1Cl`: in experiment [1], the percent of DMSO control GFP was 103% (inactive). Besides, the GFP response vs DMSO in experiment [2] was 103% (inactive); in experiment [4] it was 96.5% (inactive). Moreover, in experiment [3], the percent response of DMSO control was 94.9% (inactive). Besides, the GFP response, % of DMSO in [5] is 102% (inactive). In experiment [6], the double positive events stood at 60.2%. Besides, the vesicle binding response in [6] is 146% (inactive). For the same compound, the values for the inhibition in experiment [7], in [11] and in experiment [15] were -10.3% (inactive), 26.6% (inactive) and 7% (inactive), respectively. Further, in experiment [8], the superoxide response (% of plate) is 115% (inactive). For the same compound, the aptamer binding inhibition in experiment [9] was 4% (inactive). For the same compound, the response in experiment [10] is -9.01% (inactive); in experiment [12] it was -0.64% (inactive). Further, the binding (% of control) in experiment [13] is 100% (inactive). The efflux inhibition (fraction of control) in experiment [14] was -0.06 (inactive). Besides, the differentiation response in experiment [16] was 8.02% (inactive).

For `Cc1nc2c(c3c1[nH]c1ccccc13)C(=O)CC(C)(C)C2`, in [1], the percent of DMSO control GFP was 99.1% (inactive). The GFP response vs DMSO in experiment [2] and in experiment [4] was 114% (inactive) throughout. Moreover, the percent response of DMSO control in experiment [3] was 86.3% (inactive). The GFP response, % of DMSO in [5] is 102% (inactive). In addition, the double positive events in [6] was found to be 59.1%. Moreover, in experiment [6], the vesicle binding response was 186% (inactive). In addition, the inhibition in [7] was 6.4% (inactive); in experiment [11], 6.18% (inactive); in experiment [15], 1% (inactive). For the same compound, in experiment [8], the superoxide response (% of plate) was 99.2% (inactive). Also, the aptamer binding inhibition in experiment [9] was 3% (inactive). Moreover, the results for the response in experiment [10] and in [12] were 31.6% (inactive) and -1.94% (inactive), respectively. Besides, in [13], the binding (% of control) was 98.9% (inactive). For the same compound, in experiment [14], the efflux inhibition (fraction of control) was 0.3 (inactive). The differentiation response in [16] is -5.6% (inactive).
